In PubChem BioAssay AID1159580 (chemical genetic matrix, 2015):
Hit rate of the full screen: of about 5,500 compounds, about 2,000 (36%) were called active. Inconclusive results (about 18%) are left out. Cut-off read from the data, not from the text of the source: active = normalized growth mostly below about 0.91 (no sharp cut-off); inconclusive = no clear call, values can overlap the other calls; inactive = mostly above about 0.92. This is one part of the list.

Assay: chemical genetic growth profiling, strain panel (AID 1159580);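 note: tested at 20 µM; growth read once vehicle control cultures reached saturation at 30 °C; 1 = growth at the plate median or of vehicle wells; lower values mean less growth of the strain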
Conditions: growth OD
[1] = S. cerevisiae deletion strains, locus YDL101C, strain DUN1, stronger effect = lower value
[2] = S. cerevisiae deletion strains, locus YHR030C, strain SLT2, stronger effect = lower value
[3] = S. cerevisiae deletion strains, locus YAR019C, strain CDC15, stronger effect = lower value
[4] = S. cerevisiae deletion strains, locus YBL105C, strain PKC1, stronger effect = lower value
[5] = S. cerevisiae deletion strains, locus YBR135W, strain CKS1, stronger effect = lower value
[6] = S. cerevisiae deletion strains, locus YBR136W, strain MEC1, stronger effect = lower value
[7] = S. cerevisiae deletion strains, locus YBR160W, strain CDC28, stronger effect = lower value
[8] = S. cerevisiae deletion strains, locus YDL017W, strain CDC7, stronger effect = lower value
[9] = S. cerevisiae deletion strains, locus YDL028C, strain MPS1, stronger effect = lower value
[10] = S. cerevisiae deletion strains, locus YDL108W, strain KIN28, stronger effect = lower value
[11] = S. cerevisiae deletion strains, locus YDL132W, strain cdc53, stronger effect = lower value
[12] = S. cerevisiae deletion strains, locus YDL214C, strain PRR2, stronger effect = lower value
[13] = S. cerevisiae deletion strains, locus YDR052C, strain DBF4, stronger effect = lower value
[14] = S. cerevisiae deletion strains, locus YDR054C, strain cdc34, stronger effect = lower value
[15] = S. cerevisiae deletion strains, locus YDR226W, strain ADK1, stronger effect = lower value
[16] = S. cerevisiae deletion strains, locus YDR477W, strain SNF1, stronger effect = lower value
[17] = S. cerevisiae deletion strains, locus YER123W, strain YCK3, stronger effect = lower value
[18] = S. cerevisiae deletion strains, locus YER133W, strain GLC7, stronger effect = lower value
[19] = S. cerevisiae deletion strains, locus YFL009W, strain cdc4, stronger effect = lower value
[20] = S. cerevisiae deletion strains, locus YFL029C, strain CAK1, stronger effect = lower value
[21] = S. cerevisiae deletion strains, locus YFR003C, strain YPI1, stronger effect = lower value
[22] = S. cerevisiae deletion strains, locus YFR019W, strain FAB1, stronger effect = lower value
[23] = S. cerevisiae deletion strains, locus YFR028C, strain CDC14, stronger effect = lower value
[24] = S. cerevisiae deletion strains, locus YGR040W, strain KSS1, stronger effect = lower value
[25] = S. cerevisiae deletion strains, locus YGR052W, strain FMP48, stronger effect = lower value
[26] = S. cerevisiae deletion strains, locus YGR092W, strain DBF2, stronger effect = lower value
[27] = S. cerevisiae deletion strains, locus YHR079C, strain IRE1, stronger effect = lower value
[28] = S. cerevisiae deletion strains, locus YHR082C, strain KSP1, stronger effect = lower value
[29] = S. cerevisiae deletion strains, locus YHR205W, strain SCH9, stronger effect = lower value
[30] = S. cerevisiae deletion strains, locus YIL147C, strain SLN1, stronger effect = lower value
[31] = S. cerevisiae deletion strains, locus YJL095W, strain BCK1, stronger effect = lower value
[32] = S. cerevisiae deletion strains, locus YJL128C, strain PBS2, stronger effect = lower value
[33] = S. cerevisiae deletion strains, locus YJL157C, strain FAR1, stronger effect = lower value
[34] = S. cerevisiae deletion strains, locus YJR016C, strain ILV3, stronger effect = lower value
[35] = S. cerevisiae deletion strains, locus YJR066W, strain TOR1 (second series), stronger effect = lower value
[36] = S. cerevisiae deletion strains, locus YJR066W, strain TOR1, stronger effect = lower value
[37] = S. cerevisiae deletion strains, locus YKL048C, strain ELM1, stronger effect = lower value
[38] = S. cerevisiae deletion strains, locus YKL067W, strain YNK1, stronger effect = lower value
[39] = S. cerevisiae deletion strains, locus YKL101W, strain HSL1, stronger effect = lower value
[40] = S. cerevisiae deletion strains, locus YKL193C, strain SDS22, stronger effect = lower value
[41] = S. cerevisiae deletion strains, locus YKL203C, strain TOR2, stronger effect = lower value
[42] = S. cerevisiae deletion strains, locus YLR113W, strain HOG1, stronger effect = lower value
[43] = S. cerevisiae deletion strains, locus YLR133W, strain CKI1, stronger effect = lower value
[44] = S. cerevisiae deletion strains, locus YLR403W, strain SFP1, stronger effect = lower value
[45] = S. cerevisiae deletion strains, locus YML070W, strain DAK1, stronger effect = lower value
[46] = S. cerevisiae deletion strains, locus YMR205C, strain PFK2 (second series), stronger effect = lower value
[47] = S. cerevisiae deletion strains, locus YMR277W, strain FCP1, stronger effect = lower value
[48] = S. cerevisiae deletion strains, locus YNL006W, strain LST8, stronger effect = lower value
[49] = S. cerevisiae deletion strains, locus YNL020C, strain ARK1, stronger effect = lower value
[50] = S. cerevisiae deletion strains, locus YNL161W, strain CBK1, stronger effect = lower value
[51] = S. cerevisiae deletion strains, locus YNL183C, strain NPR1, stronger effect = lower value
[52] = S. cerevisiae deletion strains, locus YNL207W, strain RIO2, stronger effect = lower value
[53] = S. cerevisiae deletion strains, locus YNL222W, strain SSU72, stronger effect = lower value
[54] = S. cerevisiae deletion strains, locus YNL307C, strain MCK1 (second series), stronger effect = lower value
[55] = S. cerevisiae deletion strains, locus YOL136C, strain PFK27, stronger effect = lower value
[56] = S. cerevisiae deletion strains, locus YOR061W, strain CKA2, stronger effect = lower value
[57] = S. cerevisiae deletion strains, locus YOR119C, strain RIO1, stronger effect = lower value
[58] = S. cerevisiae deletion strains, locus YOR231W, strain MKK1, stronger effect = lower value
[59] = S. cerevisiae deletion strains, locus YOR329C, strain SCD5, stronger effect = lower value
[60] = S. cerevisiae deletion strains, locus YPL031C, strain PHO85, stronger effect = lower value
[61] = S. cerevisiae deletion strains, locus YPL153C, strain RAD53, stronger effect = lower value
[62] = S. cerevisiae deletion strains, locus YPL204W, strain HRR25, stronger effect = lower value
[63] = S. cerevisiae deletion strains, locus YPL209C, strain IPL1, stronger effect = lower value
[64] = S. cerevisiae deletion strains, locus YPL256C, strain CLN2, stronger effect = lower value
[65] = S. cerevisiae deletion strains, locus YPR025C, strain CCL1, stronger effect = lower value
[66] = S. cerevisiae deletion strains, locus YPR106W, strain ISR1, stronger effect = lower value
[67] = S. cerevisiae deletion strains, locus YPR111W, strain DBF20, stronger effect = lower value
[68] = S. cerevisiae deletion strains, strain NNK1, stronger effect = lower value

Measured: normalized growth

NC(=S)N/N=C\c1cc(F)cc(F)c1
active: S. cerevisiae deletion strains, locus YLR085C, strain ARP6, stronger effect = lower value 0.34 | S. cerevisiae deletion strains, locus YMR307W, strain GAS1, stronger effect = lower value 0.574 | S. cerevisiae deletion strains, locus YNL298W, strain CLA4 (second series), stronger effect = lower value 0.761
inactive: S. cerevisiae deletion strains, locus YAL013W, strain DEP1, stronger effect = lower value 0.97 | S. cerevisiae deletion strains, locus YBR229C, strain ROT2, stronger effect = lower value 1.01 | [1] 1.04 | S. cerevisiae deletion strains, locus YDR150W, strain NUM1, stronger effect = lower value 0.96 | S. cerevisiae deletion strains, locus YEL061C, strain CIN8, stronger effect = lower value 0.94 | S. cerevisiae deletion strains, locus YGR078C, strain PAC10, stronger effect = lower value 0.998 | S. cerevisiae deletion strains, locus YGR229C, strain SMI1, stronger effect = lower value 0.944 | [2] 0.778 | S. cerevisiae deletion strains, locus YHR087W, strain rtc3, stronger effect = lower value 1.08 | S. cerevisiae deletion strains, locus YJL187C, strain SWE1, stronger effect = lower value 0.971 | S. cerevisiae deletion strains, locus YJR043C, strain POL32, stronger effect = lower value 0.98 | S. cerevisiae deletion strains, locus YJR075W, strain HOC1, stronger effect = lower value 1.02 | S. cerevisiae deletion strains, locus YLR039C, strain RIC1, stronger effect = lower value 1.05 | S. cerevisiae deletion strains, locus YLR058C, strain SHM2 (second series), stronger effect = lower value 0.994 | S. cerevisiae deletion strains, locus YLR262C, strain YPT6, stronger effect = lower value 1.04 | S. cerevisiae deletion strains, locus YML094W, strain GIM5, stronger effect = lower value 0.923 | S. cerevisiae deletion strains, locus YMR219W, strain ESC1, stronger effect = lower value 0.999 | S. cerevisiae deletion strains, locus YMR263W, strain SAP30, stronger effect = lower value 0.92 | S. cerevisiae deletion strains, locus YNL153C, strain GIM3, stronger effect = lower value 0.976 | S. cerevisiae deletion strains, locus YNL322C, strain KRE1, stronger effect = lower value 1.05 | S. cerevisiae deletion strains, locus YNR030W, strain Alg12, stronger effect = lower value 0.922 | S. cerevisiae deletion strains, locus YPL055C, strain LGE1, stronger effect = lower value 0.963 | S. cerevisiae deletion strains, locus YPL241C, strain CIN2, stronger effect = lower value 0.933 | S. cerevisiae deletion strains, locus YPR135W, strain CTF4, stronger effect = lower value 0.78 | S. cerevisiae strains, strain wild type, stronger effect = lower value 0.923

S=C(N/N=C\c1ccc(Cl)cc1)N/N=C\c1ccc(Cl)cc1
active: [17] 0.477 | [26] 0.284 | [2] 0.64 | [33] 0.582 | [35] 0.448 | [38] 0.645 | [39] 0.714 | [42] 0.66 | [43] 0.693 | [45] 0.663 | [49] 0.576 | [54] 0.469 | [56] 0.618 | [61] 0.654 | [64] 0.686
inactive: [3] 0.957 | [4] 0.962 | [5] 0.962 | [6] 0.973 | [7] 0.969 | [8] 0.961 | [9] 0.959 | [1] 0.992 | [10] 0.967 | [11] 0.957 | [12] 0.77 | [13] 0.967 | [14] 0.944 | [15] 0.972 | [16] 0.81 | [18] 0.748 | [19] 0.952 | [20] 0.955 | [21] 0.965 | [22] 0.832 | [23] 0.963 | [24] 0.849 | [25] 0.779 | [27] 0.588 | [28] 0.817 | [29] 0.793 | [30] 0.966 | [31] 0.653 | [32] 0.991 | [34] 0.955 | [36] 0.596 | [37] 0.833 | [40] 0.961 | [41] 0.783 | [44] 0.738 | S. cerevisiae deletion strains, locus YMR001C, strain CDC5, stronger effect = lower value 0.965 | [46] 0.746 | [47] 0.953 | [48] 0.96 | [50] 0.963 | [51] 0.81 | [52] 0.955 | [53] 0.961 | S. cerevisiae deletion strains, locus YOL078W, strain AVO1, stronger effect = lower value 0.96 | [55] 0.75 | [57] 0.866 | [58] 0.697 | [59] 0.957 | [60] 0.688 | [62] 0.682 | [63] 0.967 | [65] 0.966 | [66] 0.972 | [67] 0.975 | [68] 0.984 | S. cerevisiae deletion strains, strain TSCII, stronger effect = lower value 0.955

Cc1cccc(Cl)c1/C=N\NC(N)=S
active: [3] 0.868 | [6] 0.862 | [7] 0.892 | [8] 0.896 | [9] 0.88 | [1] 0.89 | [10] 0.869 | [11] 0.877 | [13] 0.858 | [14] 0.865 | [15] 0.826 | [19] 0.881 | [20] 0.865 | [21] 0.899 | [23] 0.828 | [2] 0.644 | [30] 0.87 | [34] 0.885 | [40] 0.872 | [41] 0.671 | [47] 0.87 | [52] 0.845 | [57] 0.625
inactive: [4] 0.911 | [5] 0.904 | [12] 0.867 | [16] 0.765 | [17] 0.873 | [18] 0.805 | [22] 0.957 | [24] 0.8 | [25] 0.818 | [26] 0.79 | [27] 0.94 | [28] 0.893 | [29] 1.02 | [31] 0.934 | [32] 0.973 | [33] 0.855 | [35] 0.837 | [36] 0.755 | [37] 0.88 | [38] 0.886 | [39] 0.919 | [42] 1.04 | [43] 0.886 | [44] 0.756 | [45] 0.932 | [46] 0.886 | [48] 0.953 | [49] 0.904 | [50] 0.924 | [51] 0.77 | [53] 0.931 | [54] 0.797 | [55] 0.948 | [56] 0.864 | [58] 0.949 | [59] 0.927 | [60] 0.824 | [61] 0.868 | [62] 0.877 | [63] 0.912 | [64] 1.03 | [65] 0.914 | [66] 0.927 | [67] 0.919 | [68] 0.932
